In PubChem BioAssay (Tox21):
Records with an inconclusive call do not appear. Entries that show only a call come without a potency. Activity calls are given as the source filed them. Calls come from the whole dose curve.

Test: qHTS assay for small molecules that induce genotoxicity in human embryonic kidney cells expressing luciferase-tagged ATAD5 - cell viability (AID 651634); note: nearly all actives have a fitted effect of over 25% in size
Settings: HEK293T ATAD5-luc cells viability, CellTiter-Fluor, 15.5 h; series mostly up to 83.3 µM; activity, negative = cytotoxicity: at the top concentration
Source text: National Center for Advancing Translational Sciences [NCATS]
NIH Chemical Genomics Center [NCGC]
U.S. Environmental Protection Agency [EPA]
National Institutes of Environmental Health Sciences [NIEHS]
National Toxicology Program [NTP]
U.S. Food and Drug Administration [FDA]
Enhanced Level of Genome Instability Gene 1 (ELG1; human ATAD5) protein levels increase in response to various types of DNA damage. Using a luciferase reporter-gene tagged with ElG1, a cell-based assay [developed by Kyungjae Myung, NHGRI, NIH] was used to measure the induction of ATAD5 in human embryonic kidney cells (HEK293T). So, increase in luciferase activity can be used to identify the compounds that cause genetic stress. In addition to genotoxicity, these cells were also used to test for cytotoxicity by measuring the protease activity within live cells.
Tox21 Assay Protocol Summary:
For cytotoxicity screening, 2,000 cells in 5 uL/well were dispensed into white, solid-bottom 1536-well plates using a Multidrop Combi (Thermo Scientific) dispenser. Following transfer of 23 nL compound or DMSO vehicle by a pin tool, the plates were incubated 15.5 hr at 37C and 5% CO2. 1 ul CellTiter-Fluor reagent (Promega, Madison, WI) was then added to each plate and following 30 min incubation at 37C, fluorescence intensity was quantified on a ViewLux CCD-based plate reader.
Potency is the fitted concentration of half-maximal effect.

Structure (SMILES)	Potency	activity, negative = cytotoxicity
O=c1oc2ccccc2c(O)c1C(CC(O)c1ccc(-c2ccc(Br)cc2)cc1)c1ccccc1 (stereo not given)	inactive	–
Brc1ccc(Oc2cc(Br)c(Br)cc2Br)c(Br)c1	inactive	–
C#CCOS(=O)OC1CCCCC1Oc1ccc(C(C)(C)C)cc1 (stereo not given)	–	-10.9% (inactive)
CC(C)(c1cc(Cl)c(O)c(Cl)c1)c1cc(Cl)c(O)c(Cl)c1	inactive	–
Oc1cc(Cl)c(Cl)cc1Cl	inactive	–
Nc1ccncc1	inactive	–
Cc1ccc(OP(=O)(Oc2ccc(C)cc2)Oc2ccc(C)cc2)cc1	inactive	–
CNC(=O)Oc1cccc2c1OC(C)(C)O2	inactive	–
COP(=S)(OC)Oc1cc(Cl)c(Cl)cc1Cl	inactive	–
CCCCCCCCC(=O)NCc1ccc(O)c(OC)c1	inactive	–
Cc1cc(Cl)ccc1OCCCC(=O)O	inactive	–
Clc1nc(Cl)nc(Cl)n1	inactive	–
Oc1ccc(-c2ccccc2)cc1	inactive	–
C=CCN(CC=C)C(=O)C(Cl)Cl	inactive	–
Nn1cnnc1	inactive	–
C[C@]12CCC(=O)C(O)=C1CC[C@@H]1[C@@H]2CC[C@]2(C)C(=O)CC[C@@H]12	inactive	–
COP(=O)(OC)OC	inactive	–
CC(C)=CC1C(C(=O)OCc2coc(Cc3ccccc3)c2)C1(C)C (stereo not given)	inactive	–
c1cc(OCC2CO2)ccc1Cc1ccc(OCC2CO2)cc1 (stereo not given)	inactive	–
O=P(Oc1ccccc1)(Oc1ccccc1)Oc1ccccc1	inactive	–

Structure (SMILES)	Potency	activity, negative = cytotoxicity
CCN(CC)C(=O)/C(Cl)=C(\C)OP(=O)(OC)OC	inactive	–
C1=Cc2cccc3cccc1c23	inactive	–
NNC(=S)NN	inactive	–
Nc1ccc(Cl)c(Cl)c1	inactive	–
O=S(=O)(Oc1ccc(Cl)cc1)c1ccc(Cl)cc1	inactive	–
CCC(=O)O[C@H]1CC[C@H]2[C@@H]3CCC4=CC(=O)CC[C@]4(C)[C@H]3CC[C@]12C	inactive	–
CNC(=O)N(C)c1nnc(C(C)(C)C)s1	inactive	–
CC1(C)C(C=C(Cl)Cl)C1C(=O)OC(C#N)c1cccc(Oc2ccccc2)c1 (stereo not given)	inactive	–
N#Cc1cc(Br)c(O)c(Br)c1	inactive	–
CCCCOCCOP(=O)(OCCOCCCC)OCCOCCCC	–	-17.4% (inactive)
Oc1cc(Cl)ccc1Cl	inactive	–
Nc1ccc(-c2ccccc2)cc1	inactive	–
c1ccc(P(c2ccccc2)c2ccccc2)cc1	inactive	–
CCOC(=O)C(C)OC(=O)c1cc(Oc2ccc(C(F)(F)F)cc2Cl)ccc1[N+](=O)[O-] (stereo not given)	inactive	–
Cc1ccc2c(c1N)C(=O)c1ccccc1C2=O	12.2 µM (active)	–
c1ccc(N=Nc2ccccc2)cc1	inactive	–
c1nc[nH]n1	inactive	–
O=C(CCl)c1ccccc1	–	-12.3% [at 95.3 µM] (inactive)
CCN(N=O)C(N)=O	inactive	–
CCN(CC)C(=O)SCc1ccc(Cl)cc1	inactive	–
